Source: PubChem BioAssay AID1852 (Sanford-Burnham Center for Chemical Genomics, 2009)
Hit rate of the full screen: of about 2,500 compounds, about 1,100 (44%) were called active. So high a share suggests a set chosen from earlier hits. This is one part of the list. Unmarked numbers belong to inactive results.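 How the source made its calls: active means inhibition above 50% at 4 µM in the single-point screen; inactive means inhibition of 50% or less.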

Assay: TNF-a-driven NF-kB reporter inhibitors, primary screen, selectivity assay for NOD1/NOD2 signaling inhibitor project, cell-based, HEK293T NF-kB-Luc, luminescence (AID 1852)
Conditions: TNF-a induced, 14 h, at 4 µM, hits give high values

| Compound | inhibition |
| --- | --- |
| O=c1c(Br)c(Br)cnn1-c1ccccc1 | 90.8% (active) |
| COc1ccccc1N(C)S(=O)(=O)c1ccc(C(=O)Nc2ccc(N3CCOCC3)cc2)cc1 | 35.4% |
| Cc1ccc(OCc2nnc(SC3CCc4ccccc4C3=O)n2C)cc1 (stereo not given) | 17.5% |
| CCc1cc(C(=O)N/N=C/c2ccc(O)cc2O)c2ccccc2n1 | 50.7% (active) |
| C#CC(C)(C)NC(=O)CSc1nc2c(c(=O)n(C)c(=O)n2C)n1CCCC | 24.1% |
| CC[n+]1cc(C)ccc1/C=C/c1ccc(N(C)C)cc1 | 57.1% (active) |
| CCCCCCCCn1ccc(=N)cc1 | 62.3% (active) |
| C/C(Cl)=C/Cn1c(SC(C)C)nc2c1c(=O)[nH]c(=O)n2C | -13.9% |
| Cc1ccc(S(=O)(=O)Nc2cc(C(C(=O)OC(C)C)C(=O)C(F)(F)F)c(O)c3ccccc23)c(C)c1 (stereo not given) | 72% (active) |
| Cc1ccc(NC(=O)CSc2ncnc3ccccc23)cc1S(=O)(=O)N1CCOCC1 | 39.8% |
| COc1cccc(NS(=O)(=O)c2ccc(Br)s2)c1 | -23.8% |
| C=CCN(C(=O)CCc1ccccc1OC)c1nc(-c2ccc(S(C)(=O)=O)cc2)cs1 | -10.1% |
| Cc1[nH]c(=O)c(C(=O)/C=C/c2ccccc2F)c2c1CCCC2 | 97.7% (active) |
| O=C(Nc1nc(-c2cccs2)cs1)c1ccc(S(=O)(=O)N2CCCC2)cc1 | 83.9% (active) |
| Cc1c([N+](=O)[O-])c2ccc(O)cc2n1-c1ccccc1 | 60.9% (active) |
| CCC(C)Cn1c(C(C)C)nc2ccccc21 (stereo not given) | -3% |
| O=C(Nc1nc(-c2cc(F)ccc2F)cs1)c1ccccn1 | 91.2% (active) |
| COc1ccc(-n2c(C)cc(C(=O)CSc3nnc(-c4cccs4)o3)c2C)cc1 | 71.7% (active) |
| O=C(c1ccc(S(=O)(=O)Cc2cc(F)ccc2F)c([N+](=O)[O-])c1)N1CCCCC1 | -1.2% |
| Cc1nn(C(C)(C)C)c(C)c1/C=N/OC(=O)Nc1ccc(Cl)cc1 | 71.3% (active) |
| CCOc1ccc(NS(=O)(=O)c2cc(Cl)ccc2OC)cc1 | 10.6% |
| C/C(Cl)=C\Cn1c(O)c(N=NC(N)=S)c2ccccc21 | 35.2% |
| Cc1cc(N/N=C/c2ccccc2[N+](=O)[O-])nc(-n2nc(C)cc2C)n1 | 1.1% |
| CC1=NNC(=O)/C1=C\c1cn(-c2ccccc2)nc1-c1cccs1 | -42.7% |
| CC(C)Cc1ccc(S(=O)(=O)Nc2ccccn2)cc1 | 15.7% |
